Source: PubChem BioAssay (Tox21)
Inconclusive results are not listed. Calls of active or inactive are those of the source. Unless noted, the call rests on the fitted dose curve; in most records, active means well fitted curve in the direction sought with a large enough effect in the repeat runs; inconclusive means weak or mixed curves; inactive means no such curve, though single readings can be large; an effect the other way counts as inactive or inconclusive.

Legend:
[1] = qHTS assay for small molecules that induce genotoxicity in human embryonic kidney cells expressing luciferase-tagged ATAD5 (AID 651632); further: nearly all actives have a fitted effect of over 15% in size
How it was run: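 Cells were seeded at 2,000 per well, dosed with compound, and incubated 16 hr at 37C in 5% CO2. Luciferase activity was then quantified after a 30 min room-temperature incubation with Amplite.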

[2] = qHTS assay for small molecules that induce genotoxicity in human embryonic kidney cells expressing luciferase-tagged ATAD5 - cell viability (AID 651634; calls by dose curve; further: nearly all actives have a fitted effect of over 25% in size)
How it was run: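 Cells (HEK293T, luciferase-tagged ATAD5) are seeded at 2,000 per well, dosed with compound or DMSO vehicle, and incubated 15.5 hr at 37C and 5% CO2. CellTiter-Fluor is added for 30 min before fluorescence is measured.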

[3] = qHTS assay for small molecule disruptors of the mitochondrial membrane potential - cell viability (AID 720634; calls by dose curve;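 further: human HepG2 liver cancer cells; series mostly up to about 83 µM; nearly all actives have a fitted effect of over 20% in size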)
How it was run: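 Cytotoxicity was measured by ATP quantitation in HepG2 wells that had first been treated with compound for 1 hr and stained with m-MPI dye; CellTiter-Glo incubation was 30 min at room temperature.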

[4] = qHTS assay to test for compound auto fluorescence at 590 nm (red) in HepG2 cells (AID 720674)
How it was run: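 Red autofluorescence (Ex/Em 540/590 nm, Rose Bengal sodium equivalents) was measured in HepG2 cells, 2,000 per well in MEM plus 10% FBS, plated overnight at 37 C. Readings were taken 1 hr after adding 23 nL compound or DMSO, at 37 C and 5% CO2.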

[5] = qHTS assay to test for compound auto fluorescence at 460 nm (blue) in HEK293 cells (AID 720678)
How it was run: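 Blue-channel (Ex/Em 405/460 nm) intensity measured in HEK293 cultures after overnight compound exposure at 37C; signal expressed relative to triamterene. Cells plated 2,000 per well in 10% dialyzed FBS medium and allowed 4-5 hr to attach.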

[6] = qHTS assay to test for compound auto fluorescence at 535 nm (green) in HEK293 cells (AID 720680)
[7] = qHTS assay to test for compound auto fluorescence at 460 nm (blue) in HEK293 cell free culture (AID 720681)
How it was run: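 Blue fluorescence (Ex 405/Em 460 nm, triamterene-equivalent) was read immediately after pin transfer of compound or DMSO into medium (DMEM, 10% FBS) without cells.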

[8] = qHTS assay to test for compound auto fluorescence at 535 nm (green) in HEK293 cell free culture (AID 720682)
How it was run: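 Measurement is a direct plate read of green fluorescence (485 nm in, 535 nm out) after compound addition to serum-supplemented DMEM lacking cells, with fluorescein used to express intensities.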

[9] = qHTS assay to test for compound auto fluorescence at 590 nm (red) in HEK293 cell free culture (AID 720683)
How it was run: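 Red-channel autofluorescence of compounds in culture medium (DMEM, 10% FBS), no cells, measured at 540/590 nm. Rose Bengal sodium is the reference fluorophore for equivalence.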

[10] = qHTS assay to test for compound auto fluorescence at 590 nm (red) in HepG2 cell free culture (AID 720684)
How it was run: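 Cell-free; medium MEM + 10% FBS; compound or DMSO added by pintool; read Ex 540/Em 590 nm; Rose Bengal sodium as red reference fluorophore.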

[11] = qHTS assay to test for compound auto fluorescence at 460 nm (blue) in HepG2 cell free culture (AID 720685)
How it was run: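 Cell-free plates of MEM plus 10% FBS received 23 nL compound or DMSO vehicle; blue-channel (405/460 nm) intensity scored against triamterene as reference fluorophore.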

[12] = qHTS assay to test for compound auto fluorescence at 460 nm (blue) in HepG2 cells (AID 720687)
How it was run: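 Blue-channel autofluorescence (Ex/Em 405/460 nm, triamterene-equivalent) was measured after 1 hr compound exposure at 37 C, 5% CO2. Cells were HepG2, plated overnight at 37 C in MEM plus 10% FBS.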

[13] = qHTS assay to identify small molecule antagonists of the glucocorticoid receptor (GR) signaling pathway - cell viability counter screen (AID 720693); further: nearly all actives have a fitted effect of over 55% in size
[14] = qHTS assay to identify small molecule antagonists of the thyroid receptor (TR) signaling pathway - cell viability counter screen (AID 743064); further: nearly all actives have a fitted effect of over 50% in size
How it was run: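 Compounds were tested on GH3.TRE-Luc cells in the presence of T3 at 1 nM final. Following 23.5 h at 37 °C, cell viability was quantified by CellTiter-Fluor.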

Aromatase (Homo sapiens) = Aromatase (Homo sapiens) (UniProt P11511); experiment: qHTS assay to identify aromatase inhibitors (AID 743083); further: series mostly up to about 70 µM; nearly all actives have a fitted effect of over 55% in size
[15] = qHTS assay to identify aromatase inhibitors - cell viability counter screen (AID 743084);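 further: cells stimulated with testosterone during compound exposure; nearly all actives have a fitted effect of over 55% in size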
[16] = molecular target: Aryl hydrocarbon receptor (Homo sapiens) (UniProt P35869); experiment: qHTS assay to identify small molecule that activate the aryl hydrocarbon receptor (AhR) signaling pathway (AID 743085);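 further: HG2L7.5c1 human HepG2 liver cells with stably integrated DRE-driven firefly reporter; series mostly up to about 70 µM; nearly all actives have a fitted effect of over 15% in size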
How it was run: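 24 h compound exposure, 37C, HepG2-derived HG2L7.5c1 cells with DRE-responsive luciferase. Readouts: fluorescence viability, then luminescence at room temperature after 30 min.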

[17] = molecular target: Acetylcholinesterase (Homo sapiens) (UniProt P22303); experiment: Acetylcholinesterase (AChE) small molecule antagonists: colormetric cell-based qHTS assay (AID 1347395; calls by dose curve; further: nearly all actives have a fitted effect of over 30% in size)
How it was run: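 In this cell-based qHTS, attached SH-SY5Y cells were treated with test chemicals for 30 min, after which acetylthiocholine hydrolysis was followed by DTNB colour development over 90 min at 37 C.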

[18] = molecular target: Acetylcholinesterase (Homo sapiens) (UniProt P22303); experiment: Acetylcholinesterase (AChE) small molecule antagonists: enzyme-based qHTS assay (AID 1347397; calls by dose curve; further: nearly all actives have a fitted effect of over 55% in size); details: Potency: AChE enzyme activity inhibition; outcome: AChE enzyme activity inhibition
How it was run: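 Colorimetric DTNB readout of acetylthiocholine hydrolysis, 10 min at room temperature, after 30 min room-temperature exposure of 50 mU/mL recombinant human enzyme to compound; DMSO vehicle control.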

[19] = molecular target: Acetylcholinesterase (Homo sapiens) (UniProt P22303); experiment: Acetylcholinesterase (AChE) small molecule antagonists: fluorescence cell-based qHTS assay (AID 1347398; calls by dose curve; further: nearly all actives have a fitted effect of over 50% in size); details: Potency: AChE activity; outcome: AChE activity
How it was run: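 Cellular AChE activity read as thiocholine from acetylthiocholine hydrolysis, detected by Thiolite Green fluorescence at 490/520 nm after 40 min at room temperature. Compounds were pre-incubated 30 min at 37 C on adherent SH-SY5Y cells.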

Measured: Potency

Chain of Aromatase (Homo sapiens) (P11511 whole entry, looked up): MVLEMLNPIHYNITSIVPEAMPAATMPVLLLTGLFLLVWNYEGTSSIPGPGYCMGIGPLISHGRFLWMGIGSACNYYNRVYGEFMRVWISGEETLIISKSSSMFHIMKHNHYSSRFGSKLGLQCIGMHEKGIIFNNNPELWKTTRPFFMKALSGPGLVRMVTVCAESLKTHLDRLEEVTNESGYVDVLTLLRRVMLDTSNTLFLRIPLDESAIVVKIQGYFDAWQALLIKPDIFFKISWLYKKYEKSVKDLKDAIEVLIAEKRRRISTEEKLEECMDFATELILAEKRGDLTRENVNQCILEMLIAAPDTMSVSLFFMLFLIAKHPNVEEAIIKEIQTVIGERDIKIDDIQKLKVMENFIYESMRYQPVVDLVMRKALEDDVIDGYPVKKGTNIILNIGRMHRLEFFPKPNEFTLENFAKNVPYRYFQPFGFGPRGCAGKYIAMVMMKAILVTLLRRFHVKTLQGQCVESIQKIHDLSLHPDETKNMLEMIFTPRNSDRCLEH
Chain of Aryl hydrocarbon receptor (Homo sapiens) (P35869 whole entry, looked up): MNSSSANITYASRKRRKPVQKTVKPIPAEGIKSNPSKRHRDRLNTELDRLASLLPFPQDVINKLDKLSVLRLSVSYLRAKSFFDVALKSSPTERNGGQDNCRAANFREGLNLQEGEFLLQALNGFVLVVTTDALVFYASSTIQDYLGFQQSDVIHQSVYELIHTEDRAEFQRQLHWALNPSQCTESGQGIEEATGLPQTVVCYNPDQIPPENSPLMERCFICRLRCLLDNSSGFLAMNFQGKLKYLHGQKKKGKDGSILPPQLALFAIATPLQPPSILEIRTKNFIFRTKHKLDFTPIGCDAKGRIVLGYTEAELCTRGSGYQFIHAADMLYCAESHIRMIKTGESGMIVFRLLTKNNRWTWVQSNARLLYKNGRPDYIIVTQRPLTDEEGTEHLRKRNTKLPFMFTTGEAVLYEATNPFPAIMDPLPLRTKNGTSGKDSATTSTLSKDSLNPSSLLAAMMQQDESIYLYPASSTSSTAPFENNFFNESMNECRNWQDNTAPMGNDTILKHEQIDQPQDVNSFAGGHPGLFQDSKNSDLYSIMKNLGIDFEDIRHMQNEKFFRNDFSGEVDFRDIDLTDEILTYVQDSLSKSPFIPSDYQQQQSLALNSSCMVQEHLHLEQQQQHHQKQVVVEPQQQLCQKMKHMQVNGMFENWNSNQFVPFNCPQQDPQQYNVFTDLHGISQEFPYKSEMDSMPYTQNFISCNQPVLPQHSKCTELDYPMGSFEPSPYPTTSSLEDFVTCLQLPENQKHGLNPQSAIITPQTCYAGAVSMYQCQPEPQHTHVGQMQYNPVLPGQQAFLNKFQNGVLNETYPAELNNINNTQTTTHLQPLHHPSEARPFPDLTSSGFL
Chain of Acetylcholinesterase (Homo sapiens) (P22303 whole entry, looked up): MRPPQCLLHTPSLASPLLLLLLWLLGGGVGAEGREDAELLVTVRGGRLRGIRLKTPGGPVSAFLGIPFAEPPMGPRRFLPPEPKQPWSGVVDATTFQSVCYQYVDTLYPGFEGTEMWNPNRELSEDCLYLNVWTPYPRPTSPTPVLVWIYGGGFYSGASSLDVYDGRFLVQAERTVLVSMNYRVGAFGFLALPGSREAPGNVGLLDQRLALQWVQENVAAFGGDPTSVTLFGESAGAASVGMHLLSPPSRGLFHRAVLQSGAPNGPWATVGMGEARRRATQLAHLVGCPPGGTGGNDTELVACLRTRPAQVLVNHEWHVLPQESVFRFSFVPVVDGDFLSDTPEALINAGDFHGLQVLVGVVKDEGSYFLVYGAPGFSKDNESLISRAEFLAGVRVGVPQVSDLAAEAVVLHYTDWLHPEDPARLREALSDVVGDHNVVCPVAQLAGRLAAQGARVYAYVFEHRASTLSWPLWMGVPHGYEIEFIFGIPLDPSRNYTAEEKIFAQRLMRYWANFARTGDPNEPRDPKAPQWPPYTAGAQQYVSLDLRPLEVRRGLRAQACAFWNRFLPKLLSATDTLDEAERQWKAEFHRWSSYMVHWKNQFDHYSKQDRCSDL

C1CN(P2(N3CC3)=NP(N3CC3)(N3CC3)=NP(N3CC3)(N3CC3)=N2)CCO1 (stereo unspecified)
not listed: [17] | [18] | [19]
inactive: all other assays above

O=C1OC(=O)c2c(Br)c(Br)c(Br)c(Br)c21
inactive: Aromatase (Homo sapiens) | [16] | [17] | [18] | [19]

CCCCNC(C)(C)[P+](=O)O
not listed: [6] | [17] | [18] | [19]
inactive: all other assays above

CC[N+](C)(CC)CCOC(=O)C(O)(c1ccccc1)c1ccccc1
not listed: [5] | [17] | [18] | [19]
inactive: all other assays above

COC(=O)C1=C(C)NC(C)=C(C(=O)OCCN(C)Cc2ccccc2)C1c1cccc([N+](=O)[O-])c1 (stereo unspecified)
inactive: [17] | [18]

COC(=O)CC(=O)OC
inactive: [17] | [18] | [19]

Cc1ccc2ccccc2n1
inactive: [17] | [18] | [19]

CC(C)(C#N)c1cc(Cn2cncn2)cc(C(C)(C)C#N)c1
inactive: [17] | [18] | [19]

CCC1(c2ccccc2)C(=O)NC(=O)N(C(=O)c2ccccc2)C1=O (stereo unspecified)
not listed: [5] | [10] | [17] | [18] | [19]
inactive: all other assays above

CC(C)C[C@H](CN)CC(=O)O
not listed: [5] | [17] | [18] | [19]
inactive: all other assays above

COc1ccc2c3c1O[C@H]1C(=O)CC[C@H]4[C@@H](C2)N(C)CC[C@]314
not listed: [5] | [6] | [17] | [18] | [19]
inactive: all other assays above
